Reference: PubChem BioAssay AID624504 (Sanford-Burnham Center for Chemical Genomics, 2012)
The whole screen tested about 5,000 compounds, of which about 3,900 (78%) were called active. Cut-off read from the data, not from the text of the source: active = inhibition above about 22%; inactive = the rest. So high a share suggests a set chosen from earlier hits. Not all results are given here.

Experiment: fluorescence retest of MPTP screen hits in isolated mitochondria, single concentration (AID 624504);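 note: 0% = DMSO vehicle and 100% = positive control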
Details: membrane potential, Rhodamine 123 fluorescence, at 10 µM, stronger effect = higher value
In the case of `CCN1CCC(O)(/C=C/c2ccc(C)cc2)C(C(=O)/C=C/c2ccc(C)cc2)C1` (stereo not given), the inhibition is reported as -14.1% (inactive). For `CCOC(=O)N1CCN(C(=O)c2ccc3c(c2)N(Cc2ccc(C)cc2)CCS3)CC1`, the inhibition was 63.9% (active). In the case of `S=C(Nc1cccc(Cl)c1)Nc1ccc2c(c1)OCCO2`, the inhibition is reported as 100% (active). For `CC1(C)CC(=O)c2sc(N)nc2C1`, the inhibition was 1.93% (inactive). For `CCCc1nc2c(c(=O)c3ccccc3n2C)c(=O)n1C1CCCCCC1`, the inhibition was 19.4% (inactive). For `Cc1c(NC(=S)NCc2ccc(F)cc2)cccc1[N+](=O)[O-]`, the inhibition was 78.8% (active). With `NC[C@H](Cc1ccccc1)NCCc1cc(C(F)(F)F)cc(C(F)(F)F)c1` the inhibition was -12% (inactive). For `O=C(Nc1ccccc1)Nc1nnc(COc2ccccc2F)s1`, the inhibition was 60.4% (active). For `Cc1nn(Cc2ccccc2)c2c1C(c1ccccc1)C(C#N)=C(N)O2` (stereo not given), the inhibition was -0.3% (inactive). With `COc1ccc(Cn2c(=O)sc3ccccc32)cc1OC` the inhibition was 38.6% (active). In the case of `O=C(Nc1nc(-c2ccc3c(c2)OCO3)cs1)c1ccncc1`, the inhibition is reported as 42.8% (active). In the case of `FC(F)Oc1ccc(NC(=S)NCc2ccco2)cc1Cl`, the inhibition is reported as 97.6% (active). In the case of `Cc1cc(C)cc(OCC(=O)Nc2nc3ccc([N+](=O)[O-])cc3s2)c1`, the inhibition is reported as 62.3% (active). With `FC(F)Oc1ccccc1NC(=S)Nc1cccc(Cl)c1Cl` the inhibition was 44.5% (active). For `Nc1nnc(SCC(=O)Nc2ccc3nc(SCC(=O)Nc4ccccc4)sc3c2)s1`, the inhibition was 77.9% (active). With `CCCc1cc(=S)n2c([nH]c3ccccc32)c1C#N` the inhibition was 80.9% (active). For `O=C(Cc1c(F)cccc1Cl)Nc1ncc([N+](=O)[O-])s1`, the inhibition was 98.1% (active). In the case of `Cc1ccc(-c2nc(COC(=O)c3c(C)noc3C)cs2)cc1`, the inhibition is reported as 23.4% (active). In the case of `Cn1nccc1C(=O)NC1CCCc2c1cnn2-c1ccc(F)cc1F` (stereo not given), the inhibition is reported as 101% (active). In the case of `O=c1c(-c2ccc3c(c2)OCCO3)c(C(F)(F)F)oc2cc(O)cc(O)c12`, the inhibition is reported as 80.7% (active). In the case of `Clc1ccc(-c2cc(C3CCNCC3)[nH]n2)c(Cl)c1`, the inhibition is reported as -10.4% (inactive). With `Cc1[nH]n(-c2cccc(Cl)c2)c(=O)c1-c1ccc(Cl)cc1` the inhibition was 98.6% (active). With `O=C(Nc1nnc(SCc2c(Cl)cccc2Cl)s1)c1cccc([N+](=O)[O-])c1` the inhibition was 82.1% (active). For `CCOC(=O)c1ccc(NC(=O)Cn2cnc3cc(C)c(C)cc32)cc1`, the inhibition was 88.8% (active). With `CN(Cc1cccnc1)C(=O)c1cc(COc2ccc3ncccc3c2)on1` the inhibition was 73% (active). For `COCCn1c(CN2CCC(Cc3ccccc3)CC2)nc2c1c(=O)n(C)c(=O)n2C`, the inhibition was 10.1% (inactive). With `CCCCCOC(=O)NCCOC(=O)Nc1ccc(C(=O)OCC)cc1` the inhibition was 72.7% (active). For `Cc1cccc(NC(=S)Nc2ccc(Br)cc2)c1`, the inhibition was 102% (active). In the case of `Fc1ccc(N2N=C(c3cccs3)CC2c2ccco2)c(F)c1` (stereo not given), the inhibition is reported as -15.1% (inactive). For `O=C(CCN1C(=O)/C(=C/c2cccs2)SC1=S)NNC(=O)c1cccc(O)c1`, the inhibition was 49% (active). In the case of `O=C(Cc1ccc(Cl)c(Cl)c1)Nc1ccc(SC(F)F)cc1`, the inhibition is reported as 73.8% (active). For `COc1ccc(C(=O)NC2CCCc3c2cnn3-c2cccc(C)c2C)c(OC)n1` (stereo not given), the inhibition was 84.1% (active). For `CCCCCC(O)c1cccc(OCc2ccc3ccccc3n2)c1` (stereo not given), the inhibition was 76.1% (active). In the case of `CCSc1nsc(NC(=O)Nc2cccc(C(C)=O)c2)n1`, the inhibition is reported as 83.6% (active). With `Cc1ccc(Sc2ccc(NC(=O)c3ccc(F)cc3)cc2C#N)cc1` the inhibition was 99.4% (active). For `O=C(Cc1cccc2ccccc12)NNC(=O)Nc1ccc(Cl)cc1`, the inhibition was 85.8% (active). For `Cn1nccc1NC(=O)Nc1ccc(OC(F)(F)F)cc1`, the inhibition was 73.2% (active). In the case of `N#C/C(=C(/O)Cc1cccc2ccccc12)c1nc2ccccc2s1`, the inhibition is reported as 69.1% (active). With `Cc1nnc(SC(C(=O)Nc2cc(Cl)cc(Cl)c2)c2ccccc2)[nH]c1=O` (stereo not given) the inhibition was 86.5% (active). For `COc1cc(NC(=O)c2cncc(-c3ccc(C#N)cc3)c2)cc(C(=O)Nc2cccc(C(F)(F)F)c2)c1`, the inhibition was 58.3% (active). With `Cc1ccc(Nc2c3c(nc4ccccc24)CCC3)cc1` the inhibition was 76.8% (active). With `COc1ccc2oc(-c3cccc(NC(=O)CSc4ccc(Cl)cc4)c3)nc2c1` the inhibition was 70.8% (active). In the case of `O=C1CC(c2ccccc2)=NN1c1ccc([N+](=O)[O-])cc1`, the inhibition is reported as 77.6% (active). With `CC(C)S(=O)(=O)c1csc(NC(=O)Nc2ccc(Cl)cc2)c1Cl` the inhibition was 90.1% (active). For `CN1CCC[C@@H]1CCO[C@](C)(c1ccccc1)c1ccc(Cl)cc1`, the inhibition was -12.2% (inactive).
